Laboratory results: PubChem BioAssay
Records with an inconclusive call do not appear. Active and inactive are the calls of the source.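 The calls were made as follows, unless noted: active = RAM network inhibition above 8.4% in each of two replicates, 3 SD over the compound average; inconclusive = above 8.4% inhibition in only one replicate; inactive = 8.4% inhibition or less in each replicate.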

How the values were obtained:
[1] = reducers of endogenous Her2 protein level, primary screen, SKBR3 breast tumor cells, AlphaScreen, ATP viability (AID 461;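 active = Her2 level under about 52% in both replicate screens, with viability over 70% of control, limit read from the data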;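 as to Her2 level: lower value means less Her2 protein in the cells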;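 as to viability: percent of carrier control wells set as 100% viability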); settings: 18-24 h, measured here: SKBR3 viability, ATP luminescence, at 10 µM
[2] = molecular target: Receptor tyrosine-protein kinase erbB-2 (Homo sapiens) (UniProt P04626); test: as above; settings: 18-24 h, at 10 µM, stronger effect = lower value
[3] = SK-BR-3 cell growth inhibitors, pilot screen, 24 h, human (AID 572;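 active = viability at or below 10% of carrier control in both of two separate runs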;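 also: compound exposure lasted between 18 and 24 h rather than exactly 24 h; 100% = carrier-treated control wells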); settings: SK-BR-3 viability, CellTiter-Glo luminescence, at 10 µM, stronger effect = lower value
[4] = HUVEC growth inhibition – cell-based, human, primary screen (AID 575;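 active = viability at or below 30% in both replicate assays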;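 also: 100% = median of untreated cell wells with 0.1% DMSO on each plate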); settings: HUVEC proliferation, CellTiter-Glo luminescence, 72 h; at 10 µM; stronger effect = lower value
[5] = growth inhibitors of H69AR lung tumor, primary screen, human, duplicate replicates (AID 580;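 active = viability at or under a set limit in both replicates, limit being median viability minus 3 SD, cut at about 48% in these data, passing the limit was not always enough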;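 also: 100% = mean luminescence of untreated wells and 0% = no signal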); settings: H69AR lung tumor cells viability, ATP luminescence, 72 h; at 10 µM; stronger effect = lower value
[6] = reversal of MRP1-mediated doxorubicin resistance, pilot screen, H69AR cells, doxorubicin co-treatment (AID 601;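 active = viability loss from added drug above about 55%, and viability with drug at most 40%, in both replicates, limit read from the data, passing the limit was not always enough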); settings: CellTiter-Glo, 72 h, at 10 µM; for differential viability (reversal): stronger effect = higher value
[7] = 384-well plate pilot, post-Golgi transport modulator project, inhibition of yeast transport mutant growth (AID 636; in the data active = inhibition above about 31%); settings: absorbance 615 nm, about 18 h, stronger effect = higher value
[8] = growth suppression of yeast trafficking mutant, preliminary HTS, modulators of trafficking downstream of Golgi apparatus project, 1536-format plate, OD 615 nm (AID 637; in the data active = inhibition above about 30%); settings: yeast transport mutant growth, absorbance 615 nm, 18 h; stronger effect = higher value
[9] = OD615 S. cerevisiae growth inhibition, permissive medium, pilot counter-assay, permissive growth control for S. cerevisiae lifespan shortening project (AID 705;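 active = growth inhibition above 25% in both replicates, a cutoff set 3 SD above the mean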); settings: OD615, 24 h, at 10 µM, stronger effect = higher value
[10] = Restrictive medium S. cerevisiae growth inhibition, OD615, pilot screen of yeast lifespan reduction project, restrictive growth control (AID 706;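 active = growth inhibition above a set limit, 3 SD over mean compound inhibition, in both replicates, cut at about 43% in these data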;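 also: modified DeaD lifespan yeast strain shifted to restrictive glucose medium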); settings: OD615, 48 h, at 10 µM, stronger effect = higher value
[11] = viability gain of MRP-1-high H69AR cells under doxorubicin, pilot screen, MRP-1 activator project, CellTiter-Glo, duplicate (AID 807;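 active = viability increase at or above a cutoff of the median across tested compounds plus 3 SD, cut at about 8.5% in these data, passing the limit was not always enough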;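 also: compound pretreatment 18-22 h then 72 h combined with doxorubicin; 0% = doxorubicin alone and 100% = vehicle without doxorubicin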); settings: H69AR viability with doxorubicin, CellTiter-Glo luminescence; at 10 µM; stronger effect = higher value
[12] = growth suppression of beta-catenin knockout HCT116, pilot screen, human colon tumor cells (AID 823;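 active = cell viability at or below a set limit in both duplicate runs, the limit being the all-compound median minus 4 SD, cut at about 23% in these data, passing the limit was not always enough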;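 also: 0% = wells killed by 20 µM Hyamine and 100% = untreated DMSO cell wells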); settings: CellTiter-Glo, 60 h, at 10 µM, stronger effect = lower value
[13] = growth suppression of PTEN-deleted HCT116, pilot screen, cell-based, HCT116 clonal line, CellTiter-Glo (AID 824;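 active = viability at or below 27.92% in each of two runs, the all-compound median minus 4 SD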;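 also: 0% = 20 µM Hyamine control and 100% = vehicle cell control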); settings: 60 h, at 10 µM, stronger effect = lower value
[14] = inhibitors of the yeast RAM network, pilot screen, dse1pr::URA3 reporter, 5-FOA selection (AID 869;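 active = inhibition over a set limit, the all-compound mean plus 3 SD, in both replicate runs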;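 also: 0% = DMSO wells with no growth and 100% = 10 µM 1-NA-PP1 with full growth; RAM network block rescues cells from 5-FOA so hits raise OD615 growth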); settings: S. cerevisiae dse1pr::URA3 5-FOA growth, OD615, 2 d; at 10 µM; stronger effect = higher value; strain carries analog-sensitive mutant Cbk1 kinase
[15] = RAM signaling pathway blockade in yeast – S. cerevisiae, Pdr1DBD-CYC8 efflux-inhibited sensitized strain, primary screen (AID 1298);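 also: 0% = DMSO untreated cells without growth and 100% = 10 µM 1-NA-PP1 full growth; higher means more yeast growth rescued from 5-FOA killing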; settings: S. cerevisiae cbk1-as DSE1-URA3 strain, 5-FOA growth OD615, 2 d; at 50 µM; stronger effect = higher value
[16] = H69AR cells + 2 uM doxorubicin, measured here: viability with 2 uM doxorubicin, stronger effect = lower value
[17] = H69AR cells, compound alone cytotoxicity

Receptor tyrosine-protein kinase erbB-2 (Homo sapiens), sequence (P04626 whole entry, looked up): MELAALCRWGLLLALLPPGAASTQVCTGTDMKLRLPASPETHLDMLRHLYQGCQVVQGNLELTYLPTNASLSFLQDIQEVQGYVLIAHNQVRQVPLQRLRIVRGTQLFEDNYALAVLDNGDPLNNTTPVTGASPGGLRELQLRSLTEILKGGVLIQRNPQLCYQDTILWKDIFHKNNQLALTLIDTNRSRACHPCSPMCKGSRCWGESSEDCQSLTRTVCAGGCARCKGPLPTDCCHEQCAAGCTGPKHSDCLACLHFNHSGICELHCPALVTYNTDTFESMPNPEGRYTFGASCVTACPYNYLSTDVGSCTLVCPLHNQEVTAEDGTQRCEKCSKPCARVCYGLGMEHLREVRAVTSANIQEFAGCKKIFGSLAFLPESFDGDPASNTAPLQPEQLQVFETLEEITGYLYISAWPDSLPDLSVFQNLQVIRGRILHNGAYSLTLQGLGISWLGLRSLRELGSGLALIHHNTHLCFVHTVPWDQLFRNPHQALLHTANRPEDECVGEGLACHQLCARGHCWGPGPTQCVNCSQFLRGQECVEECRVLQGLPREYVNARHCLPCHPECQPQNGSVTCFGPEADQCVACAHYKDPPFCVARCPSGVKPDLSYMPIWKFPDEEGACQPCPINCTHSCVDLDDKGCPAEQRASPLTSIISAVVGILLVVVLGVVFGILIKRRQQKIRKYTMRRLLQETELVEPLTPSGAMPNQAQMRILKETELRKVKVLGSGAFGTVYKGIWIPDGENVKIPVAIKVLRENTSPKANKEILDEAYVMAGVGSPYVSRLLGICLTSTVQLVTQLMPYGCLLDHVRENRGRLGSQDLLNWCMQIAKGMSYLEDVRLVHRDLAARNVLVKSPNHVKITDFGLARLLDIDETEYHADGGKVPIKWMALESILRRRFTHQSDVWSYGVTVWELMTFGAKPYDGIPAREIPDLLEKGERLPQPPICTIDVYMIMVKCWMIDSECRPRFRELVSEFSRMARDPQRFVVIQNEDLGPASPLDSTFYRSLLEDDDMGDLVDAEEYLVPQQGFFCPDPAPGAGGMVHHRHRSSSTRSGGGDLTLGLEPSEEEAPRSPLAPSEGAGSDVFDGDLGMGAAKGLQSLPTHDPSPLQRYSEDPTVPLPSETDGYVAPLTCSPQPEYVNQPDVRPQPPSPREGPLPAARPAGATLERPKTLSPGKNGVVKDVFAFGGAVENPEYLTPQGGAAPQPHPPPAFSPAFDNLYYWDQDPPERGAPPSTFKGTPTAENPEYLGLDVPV

Row | Structure (SMILES) | viability [1] | Her2 level [2] | viability [3] | viability [4] | viability [5] | differential viability (reversal) ([6]; H69AR cells + 2 uM doxorubicin) | viability [6, 16] | viability [6, 17] | inhibition [7] | inhibition [8] | growth inhibition [9] | growth inhibition [10] | viability increase [11] | viability [12] | viability [13] | inhibition [14] | RAM network inhibition [15]
1 | COc1ccc(S(=O)(=O)NCC(c2cccnc2)N2CCN(C)CC2)cc1C (stereo not given) | 97% | 98.5% (inactive) | 97% (inactive) | 80.9% (inactive) | 91% (inactive) | -2.52% (inactive) | 93.5% | 91% | -0.64% (inactive) | -2% (inactive) | 1.16% (inactive) | -9.37% (inactive) | -2.64% (inactive) | 97.8% (inactive) | 96.1% (inactive) | 2.23% (inactive) | 0.11% (inactive)
2 | CCN(CCCNS(=O)(=O)c1ccc2c(c1)oc(=O)n2C)c1cccc(C)c1 | 88% | 100% (inactive) | 88% (inactive) | 106% (inactive) | 90.1% (inactive) | 5.6% (inactive) | 84.5% | 90.1% | -0.38% (inactive) | 1.33% (inactive) | -12% (inactive) | -10.2% (inactive) | -3.21% (inactive) | 87.2% (inactive) | 89.5% (inactive) | 0.695% (inactive) | 7.59% (inactive)
3 | Cc1ccnc2c(N3C(=O)C4C5C=CC(C5)C4(C)C3=O)cccc12 (stereo not given) | 98% | 102% (inactive) | 98% (inactive) | 105% (inactive) | 92.9% (inactive) | 1.47% (inactive) | 91.4% | 92.9% | -3.47% (inactive) | -5.5% (inactive) | -20.2% (inactive) | -11.7% (inactive) | -0.94% (inactive) | 93.3% (inactive) | 95.5% (inactive) | 1.86% (inactive) | -1.63% (inactive)
4 | CC(NC(=O)c1cc2c(=O)n(C)c3ccccc3c2n1C)c1ccc2c(c1)OCCO2 (stereo not given) | 94.5% | 84% (inactive) | 94.5% (inactive) | 77% (inactive) | 42.7% (active) | -20.9% (inactive) | 63.6% | 42.7% | -2.18% (inactive) | 1.33% (inactive) | -5.51% (inactive) | -1.51% (inactive) | -4.19% (inactive) | 65.6% (inactive) | 58.2% (inactive) | 0.645% (inactive) | 3.77% (inactive)
5 | CCOCCCNC(=O)CN1CCN(Cc2ccccc2C)C1=O | 83.5% | 96% (inactive) | 83.5% (inactive) | 97.8% (inactive) | 97% (inactive) | 7.06% (inactive) | 89.9% | 97% | -6.8% (inactive) | -7.7% (inactive) | -4.88% (inactive) | 6.12% (inactive) | 0.02% (inactive) | 94.7% (inactive) | 86.8% (inactive) | 1.54% (inactive) | 1.29% (inactive)
6 | COc1ccc(-c2nnc(SCC(=O)N3CCOCC3)o2)cc1OC | 91% | 96% (inactive) | 91% (inactive) | 89.4% (inactive) | 96.1% (inactive) | 3.41% (inactive) | 92.7% | 96.1% | -1.2% (inactive) | -6.89% (inactive) | 1.14% (inactive) | -3.02% (inactive) | -1.32% (inactive) | 103% (inactive) | 110% (inactive) | 1.16% (inactive) | 1.27% (inactive)
7 | Cc1c(NC(=O)c2ccc(Br)o2)c(=O)n(-c2ccccc2)n1C | 91% | 96% (inactive) | 91% (inactive) | 89.2% (inactive) | 91.2% (inactive) | 5.07% (inactive) | 86.1% | 91.2% | -5.06% (inactive) | -1.67% (inactive) | -11.6% (inactive) | -4.15% (inactive) | 0.9% (inactive) | 97.7% (inactive) | 103% (inactive) | 1.59% (inactive) | 2.23% (inactive)
8 | COCCN(CCOC)Cc1c(C)[nH]c2ccccc2c1=O | 96.5% | 98% (inactive) | 96.5% (inactive) | 105% (inactive) | 89.4% (inactive) | -4.47% (inactive) | 93.8% | 89.4% | 1.28% (inactive) | -7.5% (inactive) | -0.675% (inactive) | -3.83% (inactive) | -2.47% (inactive) | 92.1% (inactive) | 91.3% (inactive) | 1.22% (inactive) | 3.31% (inactive)
9 | CC(C)(C)NC(=O)Cn1c(=O)oc2ccc(Cl)cc21 | 96% | 104% (inactive) | 96% (inactive) | 96.5% (inactive) | 92.9% (inactive) | 28.8% (inactive) | 64.1% | 92.9% | -2.4% (inactive) | 0.83% (inactive) | 5.54% (inactive) | 5.01% (inactive) | -4.63% (inactive) | 106% (inactive) | 100% (inactive) | 0.38% (inactive) | 7.56% (inactive)
10 | COc1ccc(C2CC(c3ccc(Cl)cc3Cl)n3nc(N)nc3N2)cc1 (stereo not given) | 95% | 93.5% (inactive) | 95% (inactive) | 79.8% (inactive) | 90.4% (inactive) | -0.635% (inactive) | 91.1% | 90.4% | 0.64% (inactive) | 3.67% (inactive) | 7.35% (inactive) | 25.7% (inactive) | 3.63% (inactive) | 90.9% (inactive) | 91.3% (inactive) | 1.59% (inactive) | 4.26% (inactive)
